Results filed as inconclusive are left out. Activity calls are given as the source filed them. Unless noted, the call rests on the fitted dose curve; in most records, active means well fitted curve in the direction sought with a large enough effect in the repeat runs; inconclusive means weak or mixed curves; inactive means no such curve, though single readings can be large; an effect the other way counts as inactive or inconclusive.
Assays:
[1] = qHTS assay to test for compound auto fluorescence at 535 nm (green) in HEK293 cells (AID 720680)
[2] = qHTS assay to test for compound auto fluorescence at 460 nm (blue) in HEK293 cell free culture (AID 720681)
How it was run: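 Compounds were added to cell-free DMEM with 10% FBS and fluorescence read directly. The blue channel used 405 nm excitation and 460 nm emission, with triamterene as the reference fluorophore.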

[3] = qHTS assay to test for compound auto fluorescence at 590 nm (red) in HEK293 cell free culture (AID 720683)
How it was run: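 Cell-free wells of DMEM with 10% FBS received compound, and intrinsic fluorescence was read at excitation/emission 540/590 nm. Values expressed as equivalence to Rose Bengal sodium.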

[4] = qHTS assay to test for compound auto fluorescence at 460 nm (blue) in HepG2 cell free culture (AID 720685)
How it was run: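 Compound (23 nL) or DMSO pinned into cell-free MEM with 10% FBS; blue fluorescence read at 405/460 nm excitation/emission, expressed as auto-fluorescence equivalency to triamterene.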

[5] = qHTS assay to test for compound auto fluorescence at 535 nm (green) in HepG2 cell free culture (AID 720686)
[6] = qHTS assay to test for compound auto fluorescence at 460 nm (blue) in HepG2 cells (AID 720687)
How it was run: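 HepG2 cells in MEM with 10% FBS, attached overnight at 37 C, were exposed to compound or DMSO for 1 hr at 37 C, 5% CO2. Blue fluorescence was read at 405/460 nm, with triamterene as reference fluorophore.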

[7] = target: Glucocorticoid receptor (Homo sapiens) (UniProt P04150); assay: qHTS assay to identify small molecule agonists of the glucocorticoid receptor (GR) signaling pathway (AID 720691; active means well fitted activation curve with a large enough effect in the signal ratio in the repeat runs, not every such curve was filed as active; the % refers to the signal ratio)
How it was run: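 Fluorescence intensity from LiveBLAzer B/G FRET substrate (2 h, room temperature) reports beta-lactamase expression driven by the glucocorticoid response element in GR-bla HeLa cells after 18 h compound exposure at 37 C.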

[8] = target: Glucocorticoid receptor (Homo sapiens) (UniProt P04150); assay: qHTS assay to identify small molecule antagonists of the glucocorticoid receptor (GR) signaling pathway (AID 720692; active means well fitted inhibition curve with a large enough effect in the signal ratio in the repeat runs, not every such curve was filed as active; the % refers to the signal ratio)
How it was run: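 HeLa GR-bla cells; cmpd + dex 5 nM final, 18 h 37 C; LiveBLAzer B/G FRET substrate 2 h RT; fluorescence intensity read. Antagonist mode, qHTS.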

[9] = qHTS assay to identify small molecule antagonists of the glucocorticoid receptor (GR) signaling pathway - cell viability counter screen (AID 720693); further: nearly all actives have a fitted effect of over 55% in size
[10] = qHTS assay for identifying genotoxic compounds that show differential cytotoxicity against isogenic chicken DT40 cell lines with known DNA damage response pathways - wild type cell line (AID 743012); further: nearly all actives have a fitted effect of over 60% in size; further: potency means the concentration at half of the fitted maximal effect
How it was run: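 Wild type DT40, 300 cells/well, ~0.5 h settle at 37 C/5% CO2; compounds in DMSO added by pintool; 40 h at 37 C/5% CO2; CellTiter-Glo, 30 min RT; luminescence.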

[11] = qHTS assay for identifying genotoxic compounds that show differential cytotoxicity against isogenic chicken DT40 cell lines with known DNA damage response pathways - Rev3 mutant cell line (AID 743014); further: nearly all actives have a fitted effect of over 55% in size; further: potency means the concentration at half of the fitted maximal effect
[12] = qHTS assay for identifying genotoxic compounds that show differential cytotoxicity against isogenic chicken DT40 cell lines with known DNA damage response pathways - Rad54/Ku70 mutant cell line (AID 743015); further: nearly all actives have a fitted effect of over 60% in size; further: potency means the concentration at half of the fitted maximal effect
[13] = qHTS assay to identify small molecule antagonists of the androgen receptor (AR) signaling pathway - cell viability counter screen (AID 743033; further: nearly all actives have a fitted effect of over 45% in size)
[14] = qHTS assay to identify small molecule antagonists of the androgen receptor (AR) signaling pathway using the MDA cell line - cell viability counter screen (AID 743041; further: nearly all actives have a fitted effect of over 45% in size)
How it was run: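 Same-well cytotoxicity was assessed by CellTiter-Fluor in MDA-kb2 AR-luc cells after 16 h of compound treatment under R1881 agonism.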

[15] = qHTS assay to test for compound auto fluorescence at 590 nm (red) in HepG2 cell free culture (AID 720684)
How it was run: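 Compounds are added to culture medium (MEM, 10% FBS) lacking cells, then fluorescence is read at excitation 540 nm, emission 590 nm, with Rose Bengal sodium as the equivalency standard.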

[16] = qHTS assay to test for compound auto fluorescence at 535 nm (green) in HEK293 cell free culture (AID 720682)
How it was run: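 Cell-free medium (DMEM, 10% FBS) receives compound or DMSO by pintool. Plate read directly at Ex 485/Em 535 nm. Signal converted to fluorescein equivalency.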

[17] = target: Androgen receptor (Homo sapiens) (UniProt P10275); assay: qHTS assay to identify small molecule antagonists of the androgen receptor (AR) signaling pathway (AID 743035; active means well fitted inhibition curve with a large enough effect in the signal ratio in the repeat runs, not every such curve was filed as active; the % refers to the signal ratio)
How it was run: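 Fluorescence from a beta-lactamase FRET substrate (LiveBLAzer B/G, 2 h, room temperature) measured inhibition of R1881-stimulated signaling in GeneBLAzer AR-UAS-bla HEK293 cells exposed to compound for 16 h at 37C.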

[18] = target: Androgen receptor (Homo sapiens) (UniProt P10275); assay: qHTS assay to identify small molecule agonists of the androgen receptor (AR) signaling pathway (AID 743036; active means well fitted activation curve with a large enough effect in the signal ratio in the repeat runs, with a control signal flat, not every such curve was filed as active; the % refers to the signal ratio)
How it was run: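 AR-bla HEK293 cells, 2,000/well; 4 h preincubation 37C/5% CO2; compound (DMSO) 16 h at 37C; LiveBLAzer B/G FRET substrate 2 h RT; fluorescence intensity read-out.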

[19] = target: Androgen receptor (Homo sapiens) (UniProt P10275); assay: qHTS assay to identify small molecule agonists of the androgen receptor (AR) signaling pathway using the MDA cell line (AID 743040; further: nearly all actives have a fitted effect of over 20% in size)
How it was run: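 Human breast carcinoma MDA-kb2 reporter cells (MMTV-luc, AR/GR elements) were treated for 16 h at 37C in 0% CO2 following a 5 h settling period. Signal was quantified by ONE-Glo luminescence.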

[20] = target: Androgen receptor (Homo sapiens) (UniProt P10275); assay: qHTS assay to identify small molecule antagonists of the androgen receptor (AR) signaling pathway using the MDA cell line (AID 743042; further: nearly all actives have a fitted effect of over 55% in size)
How it was run: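 MDA-kb2 breast carcinoma cells carrying MMTV-luciferase (AR/GR responsive) were co-treated with compounds and the agonist R1881 for 16 h at 37C. Inhibition read as ONE-Glo luminescence; CellTiter-Fluor fluorescence measured in parallel for cytotoxicity.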
On the % scale 0 is the no-effect control and ±100 the full control effect.

Androgen receptor (Homo sapiens), sequence (P10275 whole entry, looked up): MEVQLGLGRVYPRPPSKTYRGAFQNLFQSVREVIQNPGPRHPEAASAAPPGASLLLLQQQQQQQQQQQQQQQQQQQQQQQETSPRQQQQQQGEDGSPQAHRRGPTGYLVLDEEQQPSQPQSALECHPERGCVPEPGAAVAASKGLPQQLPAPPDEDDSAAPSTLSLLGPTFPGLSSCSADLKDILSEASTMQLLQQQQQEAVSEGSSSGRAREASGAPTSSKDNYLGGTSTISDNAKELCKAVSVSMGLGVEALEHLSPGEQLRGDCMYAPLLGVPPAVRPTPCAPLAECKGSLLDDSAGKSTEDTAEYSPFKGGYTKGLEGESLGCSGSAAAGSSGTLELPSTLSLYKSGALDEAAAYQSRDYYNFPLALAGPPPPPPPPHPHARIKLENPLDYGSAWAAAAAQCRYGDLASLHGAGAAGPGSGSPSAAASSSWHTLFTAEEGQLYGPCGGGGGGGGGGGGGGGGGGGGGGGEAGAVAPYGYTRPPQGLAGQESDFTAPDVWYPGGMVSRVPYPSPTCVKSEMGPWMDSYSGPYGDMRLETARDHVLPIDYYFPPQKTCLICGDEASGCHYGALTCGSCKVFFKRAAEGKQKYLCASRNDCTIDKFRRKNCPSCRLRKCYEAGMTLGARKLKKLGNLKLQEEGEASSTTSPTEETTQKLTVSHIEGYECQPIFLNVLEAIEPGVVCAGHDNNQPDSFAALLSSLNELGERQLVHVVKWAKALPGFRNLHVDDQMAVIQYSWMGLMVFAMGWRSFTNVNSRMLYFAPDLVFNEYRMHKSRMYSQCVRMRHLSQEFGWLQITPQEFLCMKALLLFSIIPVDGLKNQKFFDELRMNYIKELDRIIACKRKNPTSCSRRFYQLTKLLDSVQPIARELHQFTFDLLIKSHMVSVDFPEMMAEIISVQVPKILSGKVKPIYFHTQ
Glucocorticoid receptor (Homo sapiens), sequence (P04150 whole entry, looked up): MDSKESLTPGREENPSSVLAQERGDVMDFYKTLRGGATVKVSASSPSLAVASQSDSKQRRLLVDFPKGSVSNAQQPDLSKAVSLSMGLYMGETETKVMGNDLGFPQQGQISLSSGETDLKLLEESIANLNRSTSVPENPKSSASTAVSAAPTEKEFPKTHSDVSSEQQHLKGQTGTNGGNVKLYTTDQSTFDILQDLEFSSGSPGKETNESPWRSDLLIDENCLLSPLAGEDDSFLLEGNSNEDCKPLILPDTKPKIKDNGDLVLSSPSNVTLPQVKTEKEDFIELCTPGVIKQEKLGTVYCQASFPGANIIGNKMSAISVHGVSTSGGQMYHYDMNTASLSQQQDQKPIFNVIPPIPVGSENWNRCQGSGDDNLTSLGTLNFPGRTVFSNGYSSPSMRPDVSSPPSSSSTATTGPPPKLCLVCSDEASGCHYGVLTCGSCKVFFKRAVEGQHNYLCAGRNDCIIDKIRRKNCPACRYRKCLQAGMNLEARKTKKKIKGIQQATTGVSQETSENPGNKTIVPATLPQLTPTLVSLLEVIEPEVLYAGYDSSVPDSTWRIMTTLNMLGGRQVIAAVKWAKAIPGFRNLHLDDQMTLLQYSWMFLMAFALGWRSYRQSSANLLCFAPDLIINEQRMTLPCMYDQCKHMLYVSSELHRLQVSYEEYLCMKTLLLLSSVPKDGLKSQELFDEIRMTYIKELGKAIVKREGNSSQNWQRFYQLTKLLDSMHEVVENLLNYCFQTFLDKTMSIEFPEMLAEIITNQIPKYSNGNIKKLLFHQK

CCC(C)CCCC(C)(C)O (centres undefined)
inactive: outcome [1] | Potency [2] | outcome [3] | outcome [4] | outcome [5] | outcome [6] | Potency [7] | Potency [8] | Potency [9] | Potency [10] | Potency [11] | Potency [12] | Potency [13] | Potency [14]

O=C(O)c1ccccc1[N+](=O)[O-]
inactive: outcome [1] | Potency [2] | outcome [3] | outcome [15] | outcome [4] | outcome [5] | outcome [6] | Potency [7] | Potency [8] | Potency [10] | Potency [11] | Potency [12] | Potency [13] | Potency [14]

CCOC(=O)CC(O)(CC(=O)OCC)C(=O)OCC
inactive: outcome [1] | Potency [2] | outcome [3] | outcome [15] | outcome [4] | outcome [5] | outcome [6] | Potency [7] | Potency [8] | Potency [9] | Potency [10] | Potency [13] | Potency [14]

O=C(NC1CCN(CCc2c[nH]c3ccccc23)CC1)c1ccccc1
active: Potency [11] 33.5 µM | Potency [12] 29.8 µM
inactive: outcome [1] | outcome [16] | outcome [3] | outcome [15] | outcome [4] | outcome [5] | outcome [6] | Potency [9] | Potency [13] | Potency [14]

Oc1ccc(Oc2ccccc2)cc1
inactive: outcome [1] | Potency [2] | outcome [3] | outcome [15] | outcome [4] | outcome [5] | outcome [6] | Potency [13] | Potency [14]
active: Potency [10] 20.6 µM | Potency [11] 23.1 µM | Potency [12] 36.6 µM

O=C(O)c1ccncc1
inactive: outcome [1] | Potency [2] | outcome [3] | outcome [15] | outcome [4] | outcome [5] | outcome [6] | Potency [7] | Potency [8] | Potency [9] | Potency [10] | Potency [11] | Potency [12] | Potency [13] | Potency [17] | outcome [18] | outcome [19] | Potency [14] | Potency [20]

CC(CN=Cc1ccccc1O)N=Cc1ccccc1O (centres undefined)
inactive: outcome [1] | Potency [2] | outcome [3] | outcome [15] | outcome [4] | outcome [5] | outcome [6] | Potency [7] | Potency [9] | Potency [10] | Potency [12] | Potency [13] | Potency [14]

CC1(C)[C@@H]2CC[C@]3(C2)[C@@H]1C(=O)CCC3(C)C
inactive: outcome [1] | Potency [2] | outcome [3] | outcome [15] | outcome [4] | outcome [5] | outcome [6] | Potency [9] | Potency [13] | Potency [17] | outcome [18] | outcome [19] | Potency [14] | Potency [20]

CC(C)Oc1ccccc1O
inactive: outcome [1] | Potency [2] | outcome [3] | outcome [15] | outcome [4] | outcome [5] | outcome [6] | Potency [8] | Potency [9] | Potency [11] | Potency [12] | Potency [13]

O=C(O)CNc1ccccc1
inactive: outcome [1] | Potency [2] | outcome [3] | outcome [4] | outcome [6] | Potency [7] | Potency [8] | Potency [9] | Potency [10] | Potency [11] | Potency [12] | Potency [13] | Potency [14]

Cc1cc(N)n(-c2ccccc2)n1
inactive: outcome [1] | Potency [2] | outcome [3] | outcome [15] | outcome [4] | outcome [5] | outcome [6] | Potency [9] | Potency [10] | Potency [12] | Potency [13] | Potency [14]

CCCCC(CC)COCCC#N (centres undefined)
inactive: outcome [1] | Potency [2] | outcome [3] | outcome [15] | outcome [4] | outcome [5] | outcome [6] | Potency [9] | Potency [10] | Potency [11] | Potency [12] | Potency [13]

O=C(OC1C[C@H]2CC[C@@H](C1)[N+]21CCCC1)C(O)(c1ccccc1)c1ccccc1 (some centres undefined)
inactive: outcome [1] | Potency [2] | outcome [3] | outcome [15] | outcome [4] | outcome [5] | outcome [6] | Potency [9] | Potency [10] | Potency [11] | Potency [12] | Potency [13] | outcome [18] | outcome [19] | Potency [14] | Potency [20]

O=C(O)c1ccc2c(c1)nc(C(=O)NC1CCN(C3CC3)CC1)n2Cc1cc(-c2ccc(Cl)s2)on1
inactive: fluorescence, % of fluorescein [1] -0.0247% [at 18.6 µM] | fluorescence, % of fluorescent control [2] 0.0923% [at 18.6 µM] | fluorescence, % of fluorescent control [3] 0.116% [at 18.6 µM] | fluorescence, % of Rose Bengal [15] -0.135% [at 18.6 µM] | fluorescence, % of fluorescent control [4] -0.029% [at 18.6 µM] | fluorescence, % of fluorescein control [5] -0.0042% [at 18.6 µM] | fluorescence, % of fluorescent control [6] 0.0789% [at 18.6 µM] | Potency [9] | Potency [11] | Potency [13] | Potency [14]

Cc1nc2sccn2c(=O)c1CCN1CCC(=C(c2ccc(F)cc2)c2ccc(F)cc2)CC1
inactive: outcome [1] | Potency [2] | outcome [3] | outcome [15] | outcome [4] | outcome [5] | outcome [6] | Potency [9] | Potency [13]
active: Potency [10] 7.5 µM | Potency [11] 13.3 µM | Potency [12] 13.3 µM

O=C(Cl)c1cc(Cl)cc(Cl)c1
inactive: outcome [1] | Potency [2] | outcome [3] | outcome [4] | outcome [5] | outcome [6] | Potency [9] | Potency [11] | Potency [12] | Potency [13] | Potency [14]

COC(=O)Cc1cccc2ccccc12
inactive: outcome [1] | Potency [2] | outcome [3] | outcome [4] | outcome [5] | outcome [6] | Potency [7] | Potency [8] | Potency [9] | Potency [13] | outcome [18] | outcome [19] | Potency [14] | Potency [20]
active: Potency [11] 54.5 µM

C/C=C1\[C@H]2C=C(C)C[C@]1(N)c1ccc(=O)[nH]c1C2
inactive: outcome [1] | Potency [2] | outcome [3] | outcome [15] | outcome [4] | outcome [5] | outcome [6] | Potency [7] | Potency [9] | Potency [10] | Potency [11] | Potency [12] | Potency [13] | Potency [14]

Reference: PubChem BioAssay (Tox21)
